# Data reported in PubChem BioAssay AID651793 (National Center for Advancing Translational Sciences (NCATS), 2012).
# Results filed as inconclusive are left out. Calls of active or inactive are those of the source. The call rests on the fitted dose curve; in most records, active means well fitted inhibition curve with a large enough effect; inconclusive means small, poorly fitted or top-dose-only effect; inactive means flat fitted curve, though single readings scatter.
# Assay: InCell qHTS Assay for Inhibitors of the mTORC1 Signaling Pathway in WT MEF Cells: Hit Validation
# Conditions: WT MEF phospho-rpS6 immunofluorescence, Acumen, 24 h; series mostly up to 38.3 µM
# From the text: The mammalian target of rapamycin (mTOR) is an intracellular serine/threonine kinase Aberrant regulation of mTOR signaling plays a causative role in a number of human diseases, including cancer, benign tumors such as lymphangioleiomyomatosis (LAM) and Tuberous Sclerosis Complex (TSC), and metabolic diseases such as diabetes and obesity. This project aims to identify inhibitors of ribosomal protein S6 (rpS6) phosphorylation. The phosphorylation of rpS6 is a key event downstream of mTOR activation. The assay uses a phospho-specific antibody of phospho-rpS6 to detect inhibitors of mTOR activation. Mutations in the Tsc1 and Tsc2 genes are the underlying genetic lesions responsible for TSC, causing constitutive activation of the mTORC1 pathway and leading to profound effects on cell metabolism. Aberrant metabolism in cancer has recently received significant attention as a target to develop therapeutic agents in the treatment of cancer.1 As Tsc2-/- cells have lost the ability to respond to energy and growth factor deprivation, these cells are unable to properly down regulate cellular biosynthetic processes in response to metabolic stress, and are thus extremely sensitive to glucose deprivation-induced death.2 A central goal of this project is to explore the unique cell survival and metabolic properties of cells with Tsc1 or Tsc2 by screening for compounds that selectively target the Tsc2-/- MEFs by screening both Tsc2-/- and WT MEF cell lines. We hope to better understand these aspects of TSC physiology in order to exploit them for therapeutic benefit. NIH Molecular Libraries Probe Production Centers Network [MLPCN] NIH Chemical Genomics Center [NCGC] MLPCN Grant: NS059428 Assay Submitter (PI): Blenis, John; Harvard University
# For quantitative high throughput analysis of mTORC1 signaling, we developed a cell-based assay for immuno-fluorescence based detection of rpS6 phosphorylation on the Acumen Explorer that will be used a platform for the primary small molecule screen. Mouse embryonic fibroblasts (MEFs) are cultured in 1536-well plates using DMEM + 10% FBS. Twenty-four hrs after plating, test compounds (solubilized in DMSO) are delivered and incubated with the cells for 24 hrs at 37 degree Celsius. Following the incubation, media with compound is aspirated and the cells are fixed in 4% paraformaldehyde (PFA) containing PBS + 0.2% TX-100. Next, PFA is aspirated, cells are washed two times with PBS plus 0.2% TX-100 and the cells are blocked for 1 hr at room temperature (blocking buffer: LiCOR Blocking Buffer plus 0.2% TX-100). This is followed by aspiration and staining with Alexa-488 conjugated-phospho-rpS6 Ser235/236 antibody for 2 hours at room temperature (Cell Signaling Technology # 4803, 1:50 dilution in blocking buffer). Cells are washed two times with PBS plus 0.2% TX-100, and stained with 10 uM propidium iodide (PI) for 20-25 minutes for cell number measurement (1:500 dilution of Hoescht staining is also added for IN Cell imaging). The plates are scanned on the Acumen Explorer laser scanning instrument (TTP Labtech) using the 488nm laser for simultaneous excitation of the Alexa-488 and PI. The fluorescence emission from the Alexa-488 conjugated rpS6 phospho-235/236 antibody staining is selected using a […] band pass filter. Fluorescence emission from the PI stain is selected using a 575-640 nm band pass filter. The normalized phospho-S6 staining is calculated as the ratio of the integrated Alexa 488 intensity divided by the integrated PI intensity for the single concentration rapamycin control (7.5 nM) and DMSO columns. […] Inhibition of the pathway is defined based on the normalized phospho-S6 intensity in rapamycin treated cells. […]
row,SMILES,Potency
1,CCCOc1ccc(C(=O)Nc2ccc(NC(=O)c3ccccc3)c(Br)c2)cc1,10 µM (active)
2,O=C1CC(c2ccccc2)Cc2[nH]c(=O)c(-c3nc(-c4cccc(Cl)c4)cs3)cc21 (configuration not stated),inactive
3,CCN1CCN(c2cc(C)c3cc(NC(=O)/C=C/c4ccc(OCCC(C)C)cc4)ccc3n2)CC1,3.18 µM (active)
4,Cc1cccc(Nc2nc(Nc3cccc(C)c3)nc(N3CCOCC3)n2)c1,20 µM (active)
5,COc1ccc(OC)c(C2CC(=O)c3c([nH]c(C(=O)OCc4ccc(C)cc4)c3C)C2)c1 (configuration not stated),inactive
6,CCOc1ccc(Nc2nc(Nc3ccc(OCC)cc3)nc(N3CCOCC3)n2)cc1,inactive
7,CCCCc1ccc(C(=O)Nc2ccc3nc(N4CCN(CC)CC4)cc(C)c3c2)cc1,8.95 µM (active)
8,Cc1cc(N2CCN(C)CC2)nc2ccc(NC(=O)c3ccc(C(C)(C)C)cc3)cc12,15.9 µM (active)
9,COc1ccccc1Nc1c2c(nc3ccc(NC(=O)c4cccc(OC)c4OC)cc13)CCCC2,17.9 µM (active)
10,CCN1CCN(c2cc(C)c3cc(NC(=O)c4cc(OC)cc(OC)c4)ccc3n2)CC1,inactive
11,COc1cc(Nc2nc(-c3ccc(OC)c(OC)c3)nc3ccccc23)cc(OC)c1,inactive
12,CCOc1ccc(/C=C/C(=O)Nc2ccc3nc(N(CC)CC)cc(C)c3c2)cc1OC,10 µM (active)
13,C=CCNC1=C2C[C@@H](C)C[C@H](OC)[C@H](O)[C@@H](C)/C=C(\C)[C@H](OC(N)=O)[C@@H](OC)/C=C\C=C(/C)C(=O)NC(=CC1=O)C2=O,0.252 µM (active)
14,CCN1CCN(c2cc(C)c3cc(NC(=O)c4cccc(Cl)c4)ccc3n2)CC1,inactive
15,COc1cc(-c2nc3ncccn3c2Nc2ccc(C)cc2C)ccc1O,inactive
16,CCN(CC)c1cc(C)c2cc(NC(=O)/C=C/c3cc(OC)c(OC)c(OC)c3)ccc2n1,22.5 µM (active)
17,COc1ccccc1Nc1c2c(nc3ccc(NC(=O)/C=C/c4cc(OC)c(OC)c(OC)c4)cc13)CCCC2,2.52 µM (active)
18,COc1ccc(/C=C/C(=O)Nc2ccc3nc4c(c(Nc5ccc(OC)c(OC)c5)c3c2)CCCC4)cc1,11.3 µM (active)
19,O=C1CC(c2ccccc2)Cc2[nH]c(=O)c(-c3nc(-c4ccc(Cl)cc4)cs3)cc21 (configuration not stated),inactive
20,COc1ccccc1Nc1c2c(nc3ccc(NC(=O)c4ccc(N(C)C)cc4)cc13)CCCC2,5.65 µM (active)
21,Cc1cc(N2CCCCC2)nc2ccc(NC(=O)/C=C/c3ccccc3OC(C)C)cc12,inactive
22,CCOc1ccc(C2CC(=O)c3c([nH]c(C(=O)OCc4ccccc4)c3C)C2)cc1 (configuration not stated),inactive
23,CCCOc1ccc(C(=O)Nc2ccc(NC(=O)c3ccccc3)c(C)c2)cc1,6.34 µM (active)
24,CCN1CCN(c2cc(C)c3cc(NC(=O)/C=C/c4ccc(C)cc4)ccc3n2)CC1,inactive
25,COc1cc(NC(=O)c2cccc(F)c2)ccc1NC(=O)c1cc2ccccc2o1,8.95 µM (active)
26,Cc1c(C(=O)OCCOc2ccccc2)[nH]c2c1C(=O)CC(c1ccccc1Cl)C2 (configuration not stated),inactive
27,COc1ccc(Nc2c3c(nc4ccc(NC(=O)/C=C/c5cccc(OC)c5OC)cc24)CCCC3)cc1OC,8.95 µM (active)
